PubChem BioAssay (NCI)
Values joined by “and” are separate entries in the source; they are usually repeats but may differ in a detail not shown here. Identical values can stand only once. The panel holds about 79,000 compounds, 15% with a hit somewhere; the sample as a whole holds those more often. Active and inactive are the calls of the source. Cut-off read from the data, not from the text of the source: active = growth inhibition above about 70%; inactive = the rest.

Assays:
[1] = NCI Yeast Anticancer Drug Screen. Data for the rad50 strain (AID 155);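 note: 0% = growth of vehicle-only cultures of the same strain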; conditions: S. cerevisiae rad50 strain growth inhibition, active compounds read high; at 50.0 µM unless noted
In short: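 Relative growth inhibition (compound vs vehicle) was measured in yeast with a defined repair-gene alteration.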

[2] = NCI Yeast Anticancer Drug Screen. Data for the mec2-1 strain (AID 157); conditions: S. cerevisiae mec2-1 strain, active compounds read high; at 50.0 µM unless noted
In short: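 Readout is yeast growth inhibition, normalised to vehicle-treated controls, in the mec2-1 strain exposed to compound.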

[3] = NCI Yeast Anticancer Drug Screen. Data for the sgs1 mgt1 strain (AID 161);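 note: 0% = growth of cultures given vehicle only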; conditions: S. cerevisiae sgs1 mgt1 strain, active compounds read high; at 50.0 µM unless noted
In short: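 Percent growth inhibition was derived by comparing compound-exposed mutant yeast with vehicle-exposed cultures. The strain carries alterations in DNA damage repair.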

[4] = NCI Yeast Anticancer Drug Screen. Data for the cln2 rad14 strain (AID 165);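 note: 0% = growth equal to vehicle treated cultures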; conditions: S. cerevisiae cln2 rad14 strain, active compounds read high; at 50.0 µM unless noted
In short: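 Relative to vehicle controls, growth inhibition of compound-treated cln2 rad14 yeast was recorded.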

[5] = NCI Yeast Anticancer Drug Screen. Data for the mlh1 rad18 strain (AID 175); conditions: S. cerevisiae mlh1 rad18 strain growth inhibition, active compounds read high; at 50.0 µM unless noted
In short: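 Test agents were incubated with a yeast strain of defined genotype (DNA damage repair defect). Inhibition of growth was derived by comparison with vehicle-exposed cultures.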

[6] = NCI Yeast Anticancer Drug Screen. Data for the bub3 strain (AID 167); conditions: S. cerevisiae bub3 mutant strain, active compounds read high; at 50.0 µM unless noted
In short: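 Screening used yeast with an engineered genetic alteration affecting cell cycle control. Compound-exposed cultures were compared with vehicle cultures, and reduced growth was taken as inhibition.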

Measured: growth inhibition

CCOC(=O)c1sc2c(c1OC(=O)c1ccc(OC)cc1)c(=O)n(-c1ccccc1)c(=S)n2-c1ccccc1
inactive: [1] 39.5% | [2] 9.65% | [3] 23.4% | [4] 17.5% | [5] 38.4%

CCOC(=O)/C=C1\SC(C)(C)C1NC(=O)OCc1ccccc1 (centres undefined)
inactive: [1] -73.2% | [2] -30.5% | [3] -6.15% | [4] -18.1% | [6] -0.2% | [5] -15%

CC(C)(C)C(C)(C)SSC(C)(C)C(C)(C)C
inactive: [1] 6.05% | [2] 12.4% | [3] 18.8% | [4] 7.4% | [5] 25.5%

CCOC(=O)c1ccc(N)nc1
inactive: [1] -3.75% | [2] -3.3% | [3] 5.35% | [4] -13% | [5] 18.6%

CC(=O)OC(C)COc1ccccc1 (centres undefined)
inactive: [1] 23.1% and 5.6% | [2] 1.55% and -10.3% | [3] 2.05% and -4.55% | [4] -31.2% and -6.8% | [5] 15.6% and 15%

O=C(O)CCC(=O)c1ccc(F)cc1
inactive: [1] -20.6% | [2] -13.7% | [3] -13.6% | [4] -0.95% | [5] -7.65%

CC(C)N(C(=O)C12C3C4C1C1C2C3C41C(=O)N(C(C)C)C(C)C)C(C)C (centres undefined)
inactive: [1] -1.85% | [2] -9.2% | [3] -12.9% | [4] -1% | [6] 8.45% | [5] -26.5%

CCC(C)(O)c1cn(-c2ccc(Cl)cc2)nn1 (centres undefined)
inactive: [1] -31.4% | [2] -32.9% | [3] -4.4% | [4] 16.4% | [5] 0.25%

NCCSS(=O)(=O)O
inactive: [1] 3.25% | [2] 4.45% | [3] -17.7% | [4] -41.5% | [5] -24.9%

O=c1c2c3c(sc2nc2n1N=C(c1ccc(Cl)cc1)CS2)CCCC3
inactive: [1] -23.6% | [2] 6.05% | [3] -37.9% | [4] 1.8% | [5] -16.6%

CCOC(=O)CSc1nc(-c2ccccc2)c(C#N)c(=O)[nH]1
inactive: [1] 3.05% | [2] 1.2% | [3] -5.4% | [4] 13.2% | [5] -61%

CC(=O)N(C(C)=O)c1c(N)n(C)c(=O)[nH]c1=O
inactive: [1] 12.7% | [2] -4.85% | [3] 6.6% | [4] 14.3% | [5] 8.5%

COc1cc(C(O)C2C(=O)OCC2C2(c3ccc4c(c3)OCO4)SCCCS2)cc(OC)c1OC (centres undefined)
inactive: [1] 36.1% and -8.8% | [2] -2.8% and -8.95% | [3] 35.4% and -21.5% | [4] 7.2% and 1.7% | [5] 1.45% and 17.2%

N#CCC(=O)OCCCc1ccccc1
inactive: [1] 15.8% | [2] 9.2% | [3] -1.5% | [4] -32.5% | [5] 0.45%

CC(/C=C/C(=O)c1sc(-n2nc(-c3ccccc3)cc2-c2ccccc2)nc1C)=C\c1ccccc1
inactive: [1] 21.9% | [2] 5.25% | [3] 25.9% | [4] 8.85% | [5] 20.7%

COc1ccc(C2=Nc3ccccc3N=C(SC)C2)cc1
inactive: [1] 42.2% | [2] -5.3% | [3] 51.1% | [4] 6.75% | [6] 53.7% | [5] 32.5%

CC1C(=O)N(c2ccccc2)NC12CCCc1ccccc12 (centres undefined)
inactive: [1] -15.2% | [2] -7.3% | [3] -34.8% | [4] 16.6% | [5] 27.6%

COC(=O)c1ccc(SCCC(=O)CN2C(=O)c3ccccc3C2=O)cc1
inactive: [1] 18.9% | [2] 8.5% | [3] 17.1% | [4] 23.1% | [5] 27.8%

CCCCCCCC(=O)C1C(=O)OC(C)(C)OC1=O
inactive: [1] 9.65% | [2] -6.45% | [3] -7.85% | [4] 9.65% | [6] -0.5% | [5] -7.15%

O=[N+]([O-])c1ccc2c(c1)S(=O)c1ccccc1-2 (centres undefined)
inactive: [1] -18.1% | [2] -3.65% | [3] -12.4% | [4] 1% | [5] -4.8%

O=C1CCCc2ccc3c(c21)CC1(Cc2cc4c(cc2C1)CCCC4)C3
inactive: [1] -22.6% | [2] 9.15% | [3] 34% | [4] -13.9% | [5] -2.7%

ONC(CC(O)(NO)NO)c1ccccc1 (centres undefined)
inactive: [1] -32.7% | [2] -32% | [3] -20.6% | [6] -28.1% | [5] -25.9%

Cc1nc2ccncc2[nH]1
inactive: [1] -7.7% | [2] -1.3% | [3] -17.4% | [6] -10.6% | [5] -8.2%

O=[N+]([O-])c1cccc(SSc2cccc([N+](=O)[O-])c2)c1
inactive: [1] 0.45% and -34.8% | [2] -16.1% and -57% | [3] -1.8% and -61.9% | [6] -3.1% and -35.6% | [5] -1.3% and -65.8%

S=c1nc[nH]c2c1ncn2Cc1ccco1
inactive: [1] 5.85% | [2] -12.9% | [3] -11.3% | [4] 0.55% | [5] 5%

C=C(C)C(=O)O[C@H]1[C@H]2[C@H](OC(=O)[C@H]2C)[C@H](O)[C@@H](C)[C@@H]2C=CC(=O)[C@]21C
inactive: [1] 31.3% | [2] 30.5% | [3] 69.8% | [4] 47.2% | [5] -31.1%

CCCCCC=C(C(=O)OCC)C(=O)OCC
inactive: [1] 22.9% | [2] -1.7% | [3] -4.15% | [6] -30.4% | [5] 11.1%

COc1ccc(OC)c(N)c1
inactive: [1] -4.3% | [2] -8.4% | [3] -7.55% | [6] 3.6% | [5] -22.9%

CC(=O)OC(CCC1CO1)OC(C)=O (centres undefined)
inactive: [1] 0.65% | [2] 11.6% | [3] -0.2% | [6] 15.2% | [5] -0.1%

Fc1cccc2c(SCc3ccc(Cl)cc3Cl)cnnc12
inactive: [1] -0.9% | [2] -1.25% | [3] 3.25% | [6] 13.8% | [5] 2.85%

C=C1C(=O)OC2C3[C@@]4(C)O[C@H]4[C@H]4O[C@@]34[C@](C)(O)CC(OC(C)=O)[C@@H]12 (some centres undefined)
inactive: [1] -16.4% | [2] -30.6% | [3] -7.3% | [6] -24.4% | [5] -22.1%

Cc1ccc(NCC(=O)N2CC(=O)Nc3ccccc32)c(C)c1
inactive: [1] -26.2% | [2] -39.1% | [3] -43.8% | [6] -27.7% | [5] -31.3%

O=C(O)CCN(CCCCN(CCC(=O)O)CCC(=O)O)CCC(=O)O
inactive: [1] 4.7% | [2] 7.05% | [3] -10.7% | [6] 1.25% | [5] -4.15%

COC(=O)/C=C(/Sc1nc(Cl)c(Cl)nc1N)C(=O)OC (tested in a mixture with another compound)
inactive: [1] -15.1% | [2] -6.25% | [3] 10.7% | [6] -29.5% | [5] -24.6%

Cc1c2cc[n+](C)c(C)c2cc2c1[nH]c1ccccc12
inactive: [1] 64.8% | [2] 19.8% | [3] 34.1% | [6] 22.4% | [5] 37.8%

CCC1=C(c2ccc(OC)cc2)CC[C@@]2(CCNC2=O)[C@@H]1C
inactive: [1] 4.8% | [2] -0.2% | [3] -5.45% | [6] 3.8% | [5] 8.8%

O=c1[nH]c2cccc([N+](=O)[O-])c2c2ccccc12
inactive: [1] 5.85% | [2] 26.6% | [3] 14.1% | [6] -6.35% | [5] 11.2%
